Measured values: PubChem BioAssay (NCI)
This is part of a sample that, as a whole, favours compounds with a hit. Of some 79,000 tested, about 15% had one in any assay. Rule as the data show it: active = growth inhibition above about 70%; inactive = the rest.

How the values were obtained:
[1] = NCI Yeast Anticancer Drug Screen. Data for the rad50 strain (AID 155);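 also: 0% = growth of vehicle-only cultures of the same strain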; details: S. cerevisiae rad50 strain growth inhibition; at 50.0 µM; stronger effect = higher value
In short: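 Relative growth inhibition (compound vs vehicle) was measured in yeast with a defined repair-gene alteration.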

[2] = NCI Yeast Anticancer Drug Screen. Data for the mec2-1 strain (AID 157); details: S. cerevisiae mec2-1 strain, at 50.0 µM, stronger effect = higher value
In short: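 Growth inhibition is read against vehicle-treated controls after compound exposure of the mec2-1 yeast strain, which is defective in DNA damage repair or cell cycle control.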

[3] = NCI Yeast Anticancer Drug Screen. Data for the sgs1 mgt1 strain (AID 161);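 also: 0% = growth of cultures given vehicle only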; details: S. cerevisiae sgs1 mgt1 strain, at 50.0 µM, stronger effect = higher value
In short: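 Growth of a repair-deficient yeast mutant was monitored after compound treatment and expressed as inhibition relative to vehicle-treated cultures.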

[4] = NCI Yeast Anticancer Drug Screen. Data for the cln2 rad14 strain (AID 165);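 also: 0% = growth equal to vehicle treated cultures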; details: S. cerevisiae cln2 rad14 strain, at 50.0 µM, stronger effect = higher value
In short: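 Growth inhibition, relative to vehicle-treated controls, is the read-out. The test organism is a yeast strain with defined genetic alterations, cln2 rad14.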

[5] = NCI Yeast Anticancer Drug Screen. Data for the bub3 strain (AID 167); details: S. cerevisiae bub3 mutant strain, at 50.0 µM, stronger effect = higher value
In short: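 Screening used yeast with an engineered genetic alteration affecting cell cycle control. Compound-exposed cultures were compared with vehicle cultures, and reduced growth was taken as inhibition.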

[6] = NCI Yeast Anticancer Drug Screen. Data for the mlh1 rad18 strain (AID 175); details: S. cerevisiae mlh1 rad18 strain growth inhibition; at 50.0 µM; stronger effect = higher value
In short: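 Cells of a genetically altered yeast strain, deficient in DNA damage repair, were treated with compound. Their growth was then compared with that of vehicle-treated cultures to give inhibition.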

Measured: growth inhibition

O=C(NN1CCCCC1)NN1CCCCC1
inactive: [1] 5.35% | [2] -2.5% | [3] 8.6% | [4] 20.1% | [5] 24% | [6] 18.2%

COc1ccccc1C1c2cc3c(cc2OC(C)(OC)C1C)OCO3 (stereo not given)
inactive: [1] -3.4% | [2] -17.2% | [3] 18.1% | [4] -12.7% | [5] -10.2% | [6] 14.1%

CC1=NN(C(=O)Cc2ccccc2)C(=O)/C1=C\c1ccc([N+](=O)[O-])cc1
inactive: [1] -38.2% | [2] -41.5% | [3] -52.4% | [4] -26.4% | [5] -55% | [6] -55.8%

Nc1nc(SCCCc2ccccc2)c2[nH]cnc2n1
inactive: [1] 7.95% | [2] -2.9% | [3] -3.4% | [4] 25.1% | [5] 31.6% | [6] -6.55%

COc1cccc(C2C3=C(COC3=O)Oc3cc4c(cc32)OCO4)c1 (stereo not given)
inactive: [1] -41.1% | [2] -24.4% | [3] -31.4% | [4] -1.6% | [5] -4.55% | [6] -14.2%

CC(O)C(N=Cc1nc(-c2ccccc2)oc1O)C(=O)O (stereo not given)
inactive: [1] -3.25% | [2] -6.55% | [3] 0% | [4] 1.2% | [5] -0.15% | [6] 7.05%

CC(=O)Nc1ccc2c(c1)Cc1cc(Cl)c(Cl)cc1-2
inactive: [1] 57.5% | [2] -4.05% | [3] 31.7% | [4] -17.1% | [5] -3.7% | [6] 37.6%

CSc1nc(-c2ccc(C)cc2)c(C#N)c(=O)[nH]1
inactive: [1] 6.25% | [2] 4.9% | [3] -9.45% | [4] 24.2% | [5] 0.4% | [6] -55.9%

Cc1cc2nc3[nH]c(=O)c4c(n3c2cc1C)CCC4
inactive: [1] 0% | [2] -6.8% | [3] 0.2% | [4] -8.95% | [5] 8.45% | [6] -15.2%

CCC1(CC)SCc2nc3ccccc3n21
inactive: [1] 23% | [2] 18.2% | [3] 58.3% | [4] 29.3% | [5] 58.8% | [6] 42.3%

O=C(O)CCC(=O)OCc1ccccc1
inactive: [1] 3.15% | [2] 22.6% | [3] -22.1% | [4] -16.6% | [5] -11.2% | [6] 0.8%

COc1ccc(/C=N/NC(=O)c2ccc(N)cc2)cc1
inactive: [1] -1.65% | [2] 3% | [3] 14.4% | [4] -15.9% | [5] 22.4% | [6] 8.75%

N#CC1(C#N)CC1c1ccccc1 (stereo not given)
inactive: [1] 8.55% | [2] 10.7% | [3] 6.75% | [4] -6.1% | [5] -2.9% | [6] 29.3%

NC(=O)COc1ccccc1
inactive: [1] -14.5% | [2] -8.75% | [3] -1.1% | [4] 14.6% | [5] -0.15% | [6] 27.9%

NNC(=O)N/N=C1\C(=O)N(c2ccc(Cl)c(Cl)c2)C(=O)C(=O)C1c1nc2ccccc2s1 (stereo not given)
inactive: [1] 41.4% | [2] 5.95% | [3] 26.9% | [4] 13.3% | [5] 0% | [6] 26.4%

CC(=O)NC(c1ccc(Cl)cc1)(c1ccc(Cl)cc1)C(Cl)(Cl)Cl
inactive: [1] -18.6% | [2] -35% | [3] -7.4% | [4] 8.5% | [5] 10.4% | [6] -3.25%

CC(=O)NC(C=O)C(O)C(O)C(O)C(=O)O (stereo not given) (tested in a mixture with another compound)
inactive: [1] -25.4% | [2] -31.2% | [3] -22.2% | [4] 1.8% | [5] -22.9% | [6] -4.9%

C=C1CC(CC(=O)C(C)CC2CC(=C)C(=O)O2)OC1=O (stereo not given)
inactive: [1] 14.1% | [2] -30.9% | [3] 14.9% | [4] 8.4% | [5] 24.5% | [6] 26.3%

c1ccc(Cc2cc(-c3cc(Cc4ccccc4)[nH]n3)n[nH]2)cc1
inactive: [1] 22.2% | [2] 11.2% | [3] 19.4% | [4] 19.2% | [5] 5.4% | [6] 20.9%

CN(C)c1ccc(C(=O)O)cc1
inactive: [1] -0.75% | [2] 11.3% | [3] -20.4% | [4] -28.8% | [5] -17.6% | [6] -16.3%
